PubChem BioAssay (NCATS)
Inconclusive results are not listed. The source made the active and inactive calls. Unless noted, calls follow the shape of the dose curve; as a rule, active = well fitted inhibition curve with a large enough effect; inconclusive = small, poorly fitted or top-dose-only effect; inactive = flat fitted curve, though single readings scatter.

How the values were obtained:
[1] = S16 Schwann cell PMP22 intronic element beta-lactamase assay (AID 624044; calls by dose curve; also: nearly all actives have a fitted effect of over 15% in size)
Outline: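 Rat S16 Schwann cells with beta-Lac driven by a PMP22 intronic element, compound-treated 24 h at 37 °C. LiveBLAzer FRET B/G read: 460 nm normalized to potassium clavulanate vs DMSO; 535 nm FRET as viability; concentration-effect curves classified.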

[2] = test system: 3D7; experiment: qHTS profiling for inhibitors of Plasmodium falciparum proliferation (AID 504749); also: nearly all actives have a fitted effect of over 60% in size; also: potency is read from the fitted curve at half-maximal effect; settings: P. falciparum in erythrocytes, SYBR Green DNA, 72 h; series mostly up to 12.8 µM
Outline: (§1)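 P. falciparum-infected erythrocytes (0.3% parasitemia, 2.5% hematocrit final) were exposed to compounds for 72 h at 37 C in 5% CO2, then lysed with SYBR Green buffer overnight at room temperature; parasite DNA fluorescence was normalized to artemisinin and DMSO controls.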

[3] = test system: AS120; experiment: as above; settings: P. falciparum in erythrocytes, SYBR Green DNA, 72 h; series mostly up to 12.8 µM
Outline: as §1

[4] = test system: ATS189; experiment: as above; settings: P. falciparum in erythrocytes, SYBR Green DNA, 72 h; series mostly up to 12.8 µM
Outline: as §1

[5] = test system: ATS95; experiment: as above; settings: P. falciparum in erythrocytes, SYBR Green DNA, 72 h; series mostly up to 12.8 µM
Outline: as §1

[6] = test system: CP201; experiment: as above; settings: P. falciparum in erythrocytes, SYBR Green DNA, 72 h; series mostly up to 12.8 µM
Outline: as §1

[7] = test system: CP217; experiment: as above; settings: P. falciparum in erythrocytes, SYBR Green DNA, 72 h; series mostly up to 12.8 µM
Outline: as §1

[8] = test system: CP238; experiment: as above; settings: P. falciparum in erythrocytes, SYBR Green DNA, 72 h; series mostly up to 12.8 µM
Outline: as §1

[9] = test system: CP252; experiment: as above; settings: P. falciparum in erythrocytes, SYBR Green DNA, 72 h; series mostly up to 12.8 µM
Outline: as §1

[10] = test system: CP262; experiment: as above; settings: P. falciparum in erythrocytes, SYBR Green DNA, 72 h; series mostly up to 12.8 µM
Outline: as §1

[11] = test system: CP266; experiment: as above; settings: P. falciparum in erythrocytes, SYBR Green DNA, 72 h; series mostly up to 12.8 µM
Outline: as §1

[12] = test system: CP297; experiment: as above; settings: P. falciparum in erythrocytes, SYBR Green DNA, 72 h; series mostly up to 12.8 µM
Outline: as §1

[13] = test system: CP305; experiment: as above; settings: P. falciparum in erythrocytes, SYBR Green DNA, 72 h; series mostly up to 12.8 µM
Outline: as §1

[14] = test system: CP315; experiment: as above; settings: P. falciparum in erythrocytes, SYBR Green DNA, 72 h; series mostly up to 12.8 µM
Outline: as §1

[15] = test system: CP329; experiment: as above; settings: P. falciparum in erythrocytes, SYBR Green DNA, 72 h; series mostly up to 12.8 µM
Outline: as §1

[16] = test system: DFO2036; experiment: as above; settings: P. falciparum in erythrocytes, SYBR Green DNA, 72 h; series mostly up to 12.8 µM
Outline: as §1

[17] = test system: N140; experiment: as above; settings: P. falciparum in erythrocytes, SYBR Green DNA, 72 h; series mostly up to 12.8 µM
Outline: as §1

[18] = test system: PC15; experiment: as above; settings: P. falciparum in erythrocytes, SYBR Green DNA, 72 h; series mostly up to 12.8 µM
Outline: as §1

[19] = test system: SC27B; experiment: as above; settings: P. falciparum in erythrocytes, SYBR Green DNA, 72 h; series mostly up to 12.8 µM
Outline: as §1

[20] = test system: W2; experiment: as above; settings: P. falciparum in erythrocytes, SYBR Green DNA, 72 h; series mostly up to 12.8 µM
Outline: as §1

Measured: Potency

CN[C@H]1[C@H](O)[C@@H](O[C@@H]2[C@H](O)[C@@H](O[C@H]3OC(CN)=CC[C@H]3N)[C@@H](N)C[C@H]2N)OC[C@@]1(C)O
inactive: all assays above

CC(C)(C)NC[C@H](O)COc1cccc2c1C[C@@H](O)[C@@H](O)C2
inactive: all assays above

Cc1ccc2c(c1)c1c3n2CCN[C@H]3CCC1
not listed: [4] | [12] | [18] | [20]
inactive: all other assays above

CC[C@](C)(CN(C)C)OC(=O)c1ccccc1
active: [20] 2.87 µM
inactive: all other assays above

Cc1ncc([N+](=O)[O-])n1C[C@H](O)CCl
inactive: all assays above

CCN1CCC[C@@H](OC(=O)C(c2ccccc2)c2ccccc2)C1
active: [20] 1.44 µM
not listed: [4] | [9] | [17] | [18]
inactive: all other assays above

CN[C@H]1[C@@H](O)[C@@H](NC)[C@@H]2O[C@@]3(O)C(=O)C[C@@H](C)O[C@H]3O[C@H]2[C@H]1O
inactive: all assays above

CCCCC[C@H](O)/C=C\[C@@H]1[C@H](O)CC(=O)[C@@H]1CCCCCCC(=O)O
not listed: [1] | [20]
inactive: all other assays above

CC(=O)O[C@H]1C[C@@]2(C)[C@H](C[C@@H](O)[C@H]3[C@@]4(C)CC[C@@H](O)[C@@H](C)[C@H]4CC[C@@]32C)C1=C(CCC=C(C)C)C(=O)O
inactive: all assays above

CC1=C(C(=O)O)N2C(=O)[C@@H](NC(=O)[C@@H](N)c3ccc(O)cc3)[C@@H]2SC1
inactive: all assays above

O=C(N/N=C\c1ccc([N+](=O)[O-])o1)c1ccc(O)cc1
active: [2] 1.58 µM | [3] 2.82 µM | [4] 3.16 µM | [5] 3.16 µM | [6] 5.73 µM | [7] 3.55 µM | [8] 3.16 µM | [9] 3.16 µM | [12] 3.22 µM | [13] 2.56 µM | [14] 5.73 µM | [15] 5.73 µM | [16] 2.82 µM | [17] 3.16 µM | [18] 2.82 µM | [19] 3.55 µM | [20] 1.81 µM
inactive: [1]

CC1(C)O[C@H]2C[C@@H]3[C@H]4CCC5=CC(=O)CC[C@@]5(C)[C@]4(F)[C@@H](O)C[C@@]3(C)[C@@]2(C(=O)CCl)O1
inactive: [1] | [11] | [15]
active: [2] 3.98 µM | [3] 3.98 µM | [4] 3.55 µM | [5] 1.58 µM | [7] 2.24 µM | [9] 3.55 µM | [17] 2.51 µM | [18] 3.55 µM | [20] 4.55 µM

O=C1O[C@@H]([C@@H](O)CO)[C@@H](O)[C@H]1O
inactive: all assays above

Cc1cccc(C)c1NC(=O)[C@H](C)N
active: [12] 5.1 µM
not listed: [6] | [10] | [11] | [13] | [14] | [15]
inactive: all other assays above

COc1cc2nc(N3CCN(C(=O)[C@@H]4COc5ccccc5O4)CC3)nc(N)c2cc1OC
active: [20] 5.36 µM
not listed: [2] | [3] | [5] | [10] | [12] | [15] | [17]
inactive: all other assays above

C[C@H](N[C@@H](C)COc1ccccc1)[C@H](O)c1ccc(O)cc1
active: [20] 4.55 µM
not listed: [11] | [12]
inactive: all other assays above

Cn1nnnc1SCC1=C(C(=O)O)N2C(=O)[C@@H](NC(=O)[C@@H](O)c3ccccc3)[C@@H]2SC1
inactive: all assays above

CC(=C(CCOP(=O)(O)O)SC(=O)c1ccccc1)N(C=O)Cc1cnc(C)nc1N
inactive: all assays above

COc1cc2nc(N3CCN(C(=O)[C@@H]4CCCO4)CC3)nc(N)c2cc1OC
not listed: [11] | [20]
inactive: all other assays above

CC[N+](CC)(CC)CC[C@](O)(c1ccccc1)C1CCCCC1
not listed: [20]
inactive: all other assays above

C[C@@H]1O[C@H](O[C@@H]2\C=C/C=C\C=C/C=C\C[C@H](C)OC(=O)/C=C\[C@H]3O[C@@H]3C[C@H](O)C[C@]3(O)C[C@@H](O)[C@@H](C(=O)O)[C@H](C2)O3)[C@@H](O)[C@H](N)[C@@H]1O (stereo in doubt)
inactive: all assays above

C1CCN2C[C@@H]3C[C@@H](CN4CCCC[C@H]34)[C@H]2C1
not listed: [20]
inactive: all other assays above

CC(=O)OCC(=O)[C@@]1(O)[C@H](C)C[C@@H]2[C@H]3CCC4=CC(=O)C=C[C@]4(C)[C@]3(F)[C@@H](O)C[C@@]21C
not listed: [1]
inactive: all other assays above

C[C@@]12CC[C@H]3[C@@H](CCC4=CC(=O)CC[C@]43C)[C@H]1CC[C@H]2C(=O)CO
not listed: [3]
inactive: all other assays above
